Measured values: PubChem BioAssay AID1456 (Vanderbilt High Throughput Screening Facility, 2008)
Out of some 190,000 compounds screened, about 4,100 (2.2%) were called active. What follows is part of a selection rich in actives, with near analogues and random picks from the rest. Unmarked numbers belong to inactive results.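 Rule for the calls: active = thallium flux slope and its plate-corrected score both differing from the plate sample mean at a set confidence after two filtering rounds, in either direction; inactive = the rest.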

Target: Solute carrier family 12 member 5 (Homo sapiens) (UniProt Q9H2X9)
Sequence (Q9H2X9 whole entry, looked up): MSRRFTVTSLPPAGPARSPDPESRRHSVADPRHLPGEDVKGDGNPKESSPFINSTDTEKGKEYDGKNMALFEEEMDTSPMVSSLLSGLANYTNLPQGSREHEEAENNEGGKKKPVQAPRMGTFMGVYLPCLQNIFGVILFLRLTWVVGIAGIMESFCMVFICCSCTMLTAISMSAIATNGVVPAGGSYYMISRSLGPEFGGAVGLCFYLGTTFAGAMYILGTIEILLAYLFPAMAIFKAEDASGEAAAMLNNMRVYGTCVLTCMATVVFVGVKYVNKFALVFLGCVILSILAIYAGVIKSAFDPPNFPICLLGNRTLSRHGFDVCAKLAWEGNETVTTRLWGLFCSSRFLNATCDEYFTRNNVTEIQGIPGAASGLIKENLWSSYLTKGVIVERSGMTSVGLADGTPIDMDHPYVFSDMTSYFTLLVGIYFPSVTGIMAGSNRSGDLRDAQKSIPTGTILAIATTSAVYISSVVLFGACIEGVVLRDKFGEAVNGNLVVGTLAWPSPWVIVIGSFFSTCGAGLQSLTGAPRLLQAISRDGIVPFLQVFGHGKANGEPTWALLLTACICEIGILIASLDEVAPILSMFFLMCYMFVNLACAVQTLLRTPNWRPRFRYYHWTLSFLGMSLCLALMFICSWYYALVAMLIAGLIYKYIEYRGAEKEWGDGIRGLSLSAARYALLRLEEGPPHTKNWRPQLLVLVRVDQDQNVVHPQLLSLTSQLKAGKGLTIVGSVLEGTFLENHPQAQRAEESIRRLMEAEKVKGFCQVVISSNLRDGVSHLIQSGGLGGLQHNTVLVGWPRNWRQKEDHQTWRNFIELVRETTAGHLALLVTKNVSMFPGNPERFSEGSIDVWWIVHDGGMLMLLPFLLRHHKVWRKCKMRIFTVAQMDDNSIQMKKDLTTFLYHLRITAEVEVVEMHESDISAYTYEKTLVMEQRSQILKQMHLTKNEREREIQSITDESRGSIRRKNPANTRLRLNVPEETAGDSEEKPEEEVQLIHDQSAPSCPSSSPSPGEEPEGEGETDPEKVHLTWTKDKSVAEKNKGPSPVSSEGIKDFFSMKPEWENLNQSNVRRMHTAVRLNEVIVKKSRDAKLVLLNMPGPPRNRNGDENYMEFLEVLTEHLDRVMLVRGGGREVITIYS
Assay: KCC2 cotransporter modulators, thallium flux, primary screen, cell-based, HEK293 KCC2, FluoZin-2 fluorescence, MLSMR (AID 1456);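 for B-score of Tl+ flux slope (higher = more flux/activation; lower = inhibition): slope of fluorescence scaled to starting intensity during 10 to 20 s after thallium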
Details: KCC2 cells, thallium flux FluoZin-2 fluorescence; at 10 µM

Row | SMILES | B-score of Tl+ flux slope (higher = more flux/activation; lower = inhibition)
1 | NS(=O)(=O)c1ccc(CNC(=O)c2cnccn2)cc1 | 1.11
2 | [O-][N+]12CCCCC1CCCC2CO (configuration not stated) | -0.0478
3 | CCCCn1c(=O)c(C(C)=O)c(O)c2ccccc21 | -0.478
4 | O=C(CCCOc1ccc(Cl)cc1Cl)NNC(=O)C1CCC1 | -0.669
5 | O=c1c2c3c(sc2n(CCN2CCCC2)c(=O)n1Cc1ccccc1)CCCCC3 | -0.146
6 | Cc1cc(=O)[nH]c2nnnn12 | 0.843
7 | COC(=O)c1cccnc1NC(=S)NC(C)C | 37.7 (active)
8 | CN(c1ccccn1)c1ncnc2[nH]ncc12 | 0.0938
9 | COC(=O)N(NC(=O)C(O)(C(C)C)C(C)C)c1ccccc1 | -1.84
10 | O=C(Cn1cnc2cc([N+](=O)[O-])ccc2c1=O)NC(=O)NCc1ccccc1 | -0.182
11 | CC(C)C1Nc2c(C(=O)O)cccc2C(Nc2ccccc2C(=O)O)C1(C)C (configuration not stated) | -7.13 (active)
12 | O=C(Nc1nnc(C2COc3ccccc3O2)o1)c1ccc(F)cc1 (configuration not stated) | 15 (active)
13 | CC(CO)(CO)NC(=O)c1ccc(=O)[nH]n1 | -0.424
14 | Cc1cccc(OCCC(=O)Nc2cc(S(=O)(=O)N3CCCCC3)ccc2N2CCOCC2)c1 | 0.115
15 | O=C(NCc1ccco1)c1nc(-c2ccccc2)n(-c2ccccc2)n1 | -2.03
16 | COc1ccc(F)cc1S(=O)(=O)N1CCCCC1 | -0.191
17 | O=C(NC(=S)N1CCN(Cc2ccccc2)CC1)c1ccccc1 | 26.6 (active)
18 | COc1cccc(NC(=S)NC(=O)c2c(Cl)c(C)nn2C)c1 | 39.2 (active)
19 | Cc1cc(C(=O)OCC(=O)Nc2nccs2)c2ccccc2n1 | -0.12
20 | O=C(O)C(F)(F)C(NCc1ccccc1)c1ccccc1 (configuration not stated) | -0.106
21 | CN(C)S(=O)(=O)c1ccc(Cl)c(NC(=O)COC(=O)CC(NC(N)=O)c2ccc(Cl)cc2)c1 (configuration not stated) | -0.372

Row | SMILES | B-score of Tl+ flux slope (higher = more flux/activation; lower = inhibition)
22 | CS(=O)(=O)N(CC(=O)Nc1ccc(Cl)c(Cl)c1)C1CCCCC1 | -0.64
23 | O=S(=O)(NCCc1csc(-c2ccccc2)n1)c1cccnc1 | -0.711
24 | COc1ccc2[nH]c3ccc(OC)cc3c2c1 | 0.0914
25 | O=C(COc1ccccc1)N1CCc2ccccc2C1 | 0.0757
26 | O=C(CN1CCN(c2ccc(Cl)cc2)CC1)NCc1cccs1 | -1.03
27 | CCOCC(=O)Nc1sc2c(c1C(=O)OCC)CCCC2 | 0.549
28 | Cc1ccc(NC(=S)NC(=O)c2ccc(-c3ccccc3)cc2)c(C)c1 | 1.26
29 | CC(=O)Cc1nsc(NC(=O)c2ccc(Cl)cc2Cl)n1 | 1.49
30 | O=C(Nc1ccccc1)c1ccc2c(c1)OCO2 | 1.15
31 | CCOC(=O)CC1C(=O)NCCN1c1nc2c(C)cccn2c(=O)c1/C=C1\SC(=S)N(C(C)CC)C1=O (configuration not stated) | inactive
32 | O=C(Nc1cccc(C(F)(F)F)c1)c1ccc(N2CCNCC2)c([N+](=O)[O-])c1 | 1.31
33 | COc1ccc(C)cc1S(=O)(=O)Nc1cccc(Cl)c1Cl | 2.43 (active)
34 | O=C(Cc1ccccc1)Nc1c(Cl)ccc2nsnc12 | 0.0149
35 | O=C(CN1C(=O)COc2ccccc21)Nc1ccc(F)cc1 | 0.048
36 | CCC1(C)Cc2c(sc3[nH]c(=S)n(Cc4ccccc4)c(=O)c23)CO1 (configuration not stated) | 35.8 (active)
37 | COC(=O)c1ccccc1NC(=S)NC(=O)c1ccccc1F | 4.93
38 | O=C(NCC1CCCO1)c1ccccc1-c1nc(-c2ccccc2Cl)no1 (configuration not stated) | -1.09
39 | CC(C)OP(=O)(OC(C)C)C(Nc1ccccc1)c1cccc([N+](=O)[O-])c1 (configuration not stated) | -1.5
40 | CC(=O)NC(CC(=O)Nc1nccs1)c1ccccc1 (configuration not stated) | 0.0448
41 | Cc1cc(C)cc(C(=O)NCC(=O)OCC(=O)N2CCCCC2)c1 | 1.11
42 | O=C(NNS(=O)(=O)c1ccccc1C(F)(F)F)c1cc2ncc(C(F)(F)F)cc2s1 | -0.726

Row | SMILES | B-score of Tl+ flux slope (higher = more flux/activation; lower = inhibition)
43 | Cc1cc(C)nc(SCC(=O)N(C)C)n1 | -0.609
44 | NS(=O)(=O)c1ccc(NC(=S)NC(=O)c2cccc(Br)c2)cc1 | 1.13
45 | Cc1ccccc1Cn1c2ccccc2c2cnn(CC(=O)NCc3ccco3)c(=O)c21 | -0.21
46 | O=S(=O)(c1ccc(F)cc1)N1CCN(C(=S)NCc2ccco2)CC1 | -3.94 (active)
47 | CCOc1ccccc1C1CC(c2ccc(Cl)cc2)Nc2nc(N)nn21 (configuration not stated) | -3.62 (active)
48 | O=C(CN1CCN(C/C=C/c2ccccc2)CC1)Nc1ccc(F)cc1F | 0.952
49 | COc1ccc(NC(=O)CCN2C(=O)/C(=C/c3ccc4c(c3)OCO4)SC2=S)cc1 | -1.33
50 | S=C(NCc1ccc2c(c1)OCO2)NCc1ccco1 | -0.178
51 | O=c1[nH]nc(CSCc2ccccc2Cl)[nH]1 | 1.48
52 | O=C(c1ccc(F)cc1)N1CCC(n2nnc3ccccc32)CC1 | 1.38
53 | Cc1[nH]n(-c2ccc(Cl)cc2)c(=O)c1/C=N/n1c(C)nc2ccccc2c1=O | 1.71
54 | CCCCN1CCNC1=S | -0.472
55 | Cc1cc(C)cc(NC(=O)NC2CCN(CC(=O)Nc3cccc(Cl)c3C)CC2)c1 | 0.963
56 | Oc1ccc2ccccc2c1N=Nc1nccs1 | 111 (active)
57 | S=C(NCc1ccc(Cl)cc1)NC1CCCCC1 | -1.07
58 | O=C(NC(Nc1nc2ccc([N+](=O)[O-])cc2s1)(C(F)(F)F)C(F)(F)F)c1ccccc1 | 18.8 (active)
59 | CN(C(=O)CSc1nnc(-c2c[nH]c3ccccc23)o1)C1CCS(=O)(=O)C1 (configuration not stated) | -0.897
60 | COC(=O)c1cc(S(=O)(=O)N2CCC(C(N)=O)CC2)oc1C | 0.506
61 | COC(=O)C1=C(N)Oc2cc(C)[nH]c(=O)c2C1c1ccc(Cl)cc1 (configuration not stated) | -2.12
62 | CCOC(=O)C(=Cc1ccccc1OC)C(=O)OCC | -0.438
